Design in all cases: scale not given: direction of the effect not stated beside the values
Test [1] addresses Protein translocase subunit SecA (Escherichia coli (strain K12)) (UniProt P10408). Description: Assay to Identify E. coli SecA ATPase Inhibitors. In kind it is functional. Conditions: 30 µM.
Test [2] addresses T1, Ubiquitin-activating enzyme e1, putative (Leishmania donovani (strain BPK282A1)) (UniProt E9BSI1).
T1 sequence (whole entry): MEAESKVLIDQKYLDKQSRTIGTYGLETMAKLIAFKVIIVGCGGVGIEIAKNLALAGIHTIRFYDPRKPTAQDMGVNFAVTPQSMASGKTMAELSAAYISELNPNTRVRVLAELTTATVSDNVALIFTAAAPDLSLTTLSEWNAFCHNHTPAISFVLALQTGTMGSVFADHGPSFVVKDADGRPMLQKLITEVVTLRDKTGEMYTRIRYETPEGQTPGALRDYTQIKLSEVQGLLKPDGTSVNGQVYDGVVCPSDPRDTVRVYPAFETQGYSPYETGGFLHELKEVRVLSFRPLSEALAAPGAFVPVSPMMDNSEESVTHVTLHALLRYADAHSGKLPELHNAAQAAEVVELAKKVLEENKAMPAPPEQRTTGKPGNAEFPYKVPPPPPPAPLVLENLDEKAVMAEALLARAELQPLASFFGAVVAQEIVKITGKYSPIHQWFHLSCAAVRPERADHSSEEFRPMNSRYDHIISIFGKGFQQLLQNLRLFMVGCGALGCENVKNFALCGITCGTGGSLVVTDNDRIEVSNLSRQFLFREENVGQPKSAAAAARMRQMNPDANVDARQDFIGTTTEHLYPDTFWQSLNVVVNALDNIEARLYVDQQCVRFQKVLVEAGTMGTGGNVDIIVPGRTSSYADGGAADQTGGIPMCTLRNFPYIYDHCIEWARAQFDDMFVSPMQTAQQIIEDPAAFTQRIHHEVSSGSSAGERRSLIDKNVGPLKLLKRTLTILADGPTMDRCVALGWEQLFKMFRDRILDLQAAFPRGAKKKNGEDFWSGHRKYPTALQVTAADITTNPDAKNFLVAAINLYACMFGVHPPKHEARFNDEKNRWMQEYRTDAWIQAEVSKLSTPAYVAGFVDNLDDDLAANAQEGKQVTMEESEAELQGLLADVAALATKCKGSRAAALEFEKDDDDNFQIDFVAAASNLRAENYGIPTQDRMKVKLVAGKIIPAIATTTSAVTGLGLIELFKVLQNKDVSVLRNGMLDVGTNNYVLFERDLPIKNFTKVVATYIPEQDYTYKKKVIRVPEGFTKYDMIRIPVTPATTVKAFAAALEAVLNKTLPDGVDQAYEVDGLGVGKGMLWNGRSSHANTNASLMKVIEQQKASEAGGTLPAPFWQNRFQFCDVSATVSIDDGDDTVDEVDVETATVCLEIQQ
Nature of the test: Leishmania donovani Ubiquitin Activating Enzyme (LdE1). The note with it: 30 µM. The class given is functional.

Test [3] concerns the target AMP-activated protein kinase, AMPK (Homo sapiens) (UniProt P54646+O43741+P54619+Q9UGJ0+Q9Y478+Q13131+Q9UGI9). Description: AMP-dependent Kinase enzyme assay. An in vitro enzyme assay that detects ADP turnover that is directly proportional to AMPK activity. This uses naive AMPK that is activated during the assay with MK-8722. The note with it: 30 µM. The class given is functional.

The target of test [4] is Sialic acid-binding Ig-like lectin 9 (Homo sapiens) (UniProt Q9Y336). Description: Hs-Siglec9 ALPHAscreen SOP 20170721. The note with it: 10 µM.
A further test relates to Trypanosoma cruzi. Description: Trypanosoma cruzi phosphomannomutase and mannose-1-phosphate guanylyltransferase assay. In kind it is functional. Conditions: 10 µM.
The target in test [5] is T2, Arginase-2, mitochondrial (Homo sapiens) (UniProt P78540).
T2 sequence (whole entry): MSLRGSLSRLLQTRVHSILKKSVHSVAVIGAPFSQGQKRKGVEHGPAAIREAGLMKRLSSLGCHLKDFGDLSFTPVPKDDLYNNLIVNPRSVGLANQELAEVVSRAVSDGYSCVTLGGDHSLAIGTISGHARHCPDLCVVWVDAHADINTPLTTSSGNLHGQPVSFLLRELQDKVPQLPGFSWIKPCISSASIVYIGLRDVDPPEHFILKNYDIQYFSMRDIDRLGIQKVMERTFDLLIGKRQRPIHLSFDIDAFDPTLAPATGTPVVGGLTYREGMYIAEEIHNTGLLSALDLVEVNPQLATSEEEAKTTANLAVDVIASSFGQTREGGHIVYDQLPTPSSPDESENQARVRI
Description: in vitro enzyme assay to detect the production of urea directly proportional to the activity of Arginase II. Also: in the data most compounds retested in dose-response had high values. The class given is functional. Conditions: 33.3 µM.

The target in test [6] is T3, Proteasome subunit beta (Trypanosoma cruzi) (UniProt O96673).
T3 sequence (whole entry): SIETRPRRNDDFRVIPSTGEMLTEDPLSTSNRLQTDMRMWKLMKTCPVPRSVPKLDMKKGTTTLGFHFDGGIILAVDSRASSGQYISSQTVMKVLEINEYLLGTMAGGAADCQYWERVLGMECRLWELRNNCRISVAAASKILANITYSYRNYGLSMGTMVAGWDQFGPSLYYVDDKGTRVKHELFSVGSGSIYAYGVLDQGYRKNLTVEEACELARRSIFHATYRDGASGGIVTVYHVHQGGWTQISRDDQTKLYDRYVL
Description: Trypanosoma cruzi proteasome chymotrypsin-like activity (TcProtChymo) assay. Also: in the data most compounds retested in dose-response had high values. In kind it is functional. Conditions: 9.37 µM.

The species named for a further test is Homo sapiens. Nature of the test: To identify inhibition of the IFN signalling (Jak-Stat) pathway via expression of an eGFP reporter gene under the control of an IFN-stimulated response element (ISRE) containing MxA promoter. In kind it is functional. Conditions: 30 µM.
Test [7] concerns the target T4, Tyrosyl-tRNA synthetase, putative (Trypanosoma cruzi (strain CL Brener)) (UniProt Q4DSP6).
T4 sequence (whole entry): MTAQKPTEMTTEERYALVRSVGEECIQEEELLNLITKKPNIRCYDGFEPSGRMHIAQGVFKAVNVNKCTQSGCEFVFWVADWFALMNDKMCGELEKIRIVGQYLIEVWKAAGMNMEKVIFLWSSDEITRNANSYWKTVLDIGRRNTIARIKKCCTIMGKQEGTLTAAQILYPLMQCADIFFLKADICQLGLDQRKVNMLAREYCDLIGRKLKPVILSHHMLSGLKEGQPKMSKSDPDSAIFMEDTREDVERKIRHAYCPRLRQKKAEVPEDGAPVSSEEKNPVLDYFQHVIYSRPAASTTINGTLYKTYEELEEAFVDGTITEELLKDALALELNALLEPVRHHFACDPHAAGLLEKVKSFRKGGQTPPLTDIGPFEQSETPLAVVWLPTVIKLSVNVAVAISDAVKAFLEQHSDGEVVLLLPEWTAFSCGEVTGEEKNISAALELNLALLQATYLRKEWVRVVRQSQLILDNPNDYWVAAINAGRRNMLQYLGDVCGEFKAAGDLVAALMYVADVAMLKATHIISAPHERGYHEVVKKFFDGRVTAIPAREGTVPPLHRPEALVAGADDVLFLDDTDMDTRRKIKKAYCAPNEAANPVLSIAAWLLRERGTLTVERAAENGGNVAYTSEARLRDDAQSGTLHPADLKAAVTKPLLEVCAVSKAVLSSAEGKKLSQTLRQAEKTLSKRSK
Description: Trypanosoma cruzi tyrosyl tRNA synthetase (TcYRS) _High Tyrosine SOP. Also: in the data most compounds retested in dose-response had high values. In kind it is functional. The note with it: 30 µM.

The target in test [8] is T4, Tyrosyl-tRNA synthetase, putative (Trypanosoma cruzi (strain CL Brener)). Description: Trypanosoma cruzi tyrosyl tRNA synthetase (TcYRS) SOP. The class given is functional. Conditions: 30 µM.
The target in test [9] is Chromo domain-containing protein 1 (Saccharomyces cerevisiae (strain ATCC 204508 / S288c) (Baker's yeast)) (UniProt P32657). Description: ScCHD-1 Enzyme Inhibition Assay. Also: in the data most compounds retested in dose-response had high values. The class given is functional. The note with it: 30 µM.

Molecules are shown by their SMILES. For some of these results: Potency and affinity values are given separately.

Sequence of Sialic acid-binding Ig-like lectin 9 (Homo sapiens) (Q9Y336 whole entry): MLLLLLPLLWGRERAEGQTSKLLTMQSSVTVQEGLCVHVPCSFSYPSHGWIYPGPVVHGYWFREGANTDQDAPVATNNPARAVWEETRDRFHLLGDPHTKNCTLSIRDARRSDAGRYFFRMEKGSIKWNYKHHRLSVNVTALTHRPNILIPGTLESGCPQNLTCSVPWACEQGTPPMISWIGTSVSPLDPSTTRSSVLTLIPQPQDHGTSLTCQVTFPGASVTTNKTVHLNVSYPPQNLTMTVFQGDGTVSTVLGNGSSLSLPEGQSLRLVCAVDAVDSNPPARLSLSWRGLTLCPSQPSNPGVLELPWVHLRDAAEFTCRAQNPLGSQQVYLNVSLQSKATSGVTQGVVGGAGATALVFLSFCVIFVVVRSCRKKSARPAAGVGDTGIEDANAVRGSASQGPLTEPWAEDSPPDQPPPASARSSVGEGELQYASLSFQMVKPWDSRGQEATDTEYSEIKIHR
Sequence of Protein translocase subunit SecA (Escherichia coli (strain K12)) (P10408 whole entry): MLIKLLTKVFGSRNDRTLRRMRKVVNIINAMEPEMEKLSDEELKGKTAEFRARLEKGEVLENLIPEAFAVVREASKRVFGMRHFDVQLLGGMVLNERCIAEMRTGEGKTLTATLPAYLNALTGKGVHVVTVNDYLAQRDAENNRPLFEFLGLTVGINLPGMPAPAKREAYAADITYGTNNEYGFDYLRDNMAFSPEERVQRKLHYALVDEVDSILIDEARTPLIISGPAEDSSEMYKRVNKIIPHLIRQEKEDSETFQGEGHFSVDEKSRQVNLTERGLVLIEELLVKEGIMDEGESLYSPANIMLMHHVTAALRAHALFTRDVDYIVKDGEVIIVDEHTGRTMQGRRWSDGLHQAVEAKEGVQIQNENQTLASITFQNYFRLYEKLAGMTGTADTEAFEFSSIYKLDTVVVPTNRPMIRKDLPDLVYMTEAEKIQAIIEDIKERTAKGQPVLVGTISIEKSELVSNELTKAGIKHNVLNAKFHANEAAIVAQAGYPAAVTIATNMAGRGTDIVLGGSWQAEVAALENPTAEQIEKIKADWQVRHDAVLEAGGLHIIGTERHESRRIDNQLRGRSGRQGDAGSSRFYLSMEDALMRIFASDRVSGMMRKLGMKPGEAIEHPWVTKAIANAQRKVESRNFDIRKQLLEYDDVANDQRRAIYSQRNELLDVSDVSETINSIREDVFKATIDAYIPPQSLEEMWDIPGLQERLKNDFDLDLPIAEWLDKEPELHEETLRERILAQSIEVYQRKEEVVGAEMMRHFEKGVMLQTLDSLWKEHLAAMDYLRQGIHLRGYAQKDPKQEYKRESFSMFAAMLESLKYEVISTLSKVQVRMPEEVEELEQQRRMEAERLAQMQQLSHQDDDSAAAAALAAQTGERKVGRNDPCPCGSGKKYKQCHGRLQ
Sequence of Chromo domain-containing protein 1 (Saccharomyces cerevisiae (strain ATCC 204508 / S288c) (Baker's yeast)) (P32657 whole entry, the tested form may be a part): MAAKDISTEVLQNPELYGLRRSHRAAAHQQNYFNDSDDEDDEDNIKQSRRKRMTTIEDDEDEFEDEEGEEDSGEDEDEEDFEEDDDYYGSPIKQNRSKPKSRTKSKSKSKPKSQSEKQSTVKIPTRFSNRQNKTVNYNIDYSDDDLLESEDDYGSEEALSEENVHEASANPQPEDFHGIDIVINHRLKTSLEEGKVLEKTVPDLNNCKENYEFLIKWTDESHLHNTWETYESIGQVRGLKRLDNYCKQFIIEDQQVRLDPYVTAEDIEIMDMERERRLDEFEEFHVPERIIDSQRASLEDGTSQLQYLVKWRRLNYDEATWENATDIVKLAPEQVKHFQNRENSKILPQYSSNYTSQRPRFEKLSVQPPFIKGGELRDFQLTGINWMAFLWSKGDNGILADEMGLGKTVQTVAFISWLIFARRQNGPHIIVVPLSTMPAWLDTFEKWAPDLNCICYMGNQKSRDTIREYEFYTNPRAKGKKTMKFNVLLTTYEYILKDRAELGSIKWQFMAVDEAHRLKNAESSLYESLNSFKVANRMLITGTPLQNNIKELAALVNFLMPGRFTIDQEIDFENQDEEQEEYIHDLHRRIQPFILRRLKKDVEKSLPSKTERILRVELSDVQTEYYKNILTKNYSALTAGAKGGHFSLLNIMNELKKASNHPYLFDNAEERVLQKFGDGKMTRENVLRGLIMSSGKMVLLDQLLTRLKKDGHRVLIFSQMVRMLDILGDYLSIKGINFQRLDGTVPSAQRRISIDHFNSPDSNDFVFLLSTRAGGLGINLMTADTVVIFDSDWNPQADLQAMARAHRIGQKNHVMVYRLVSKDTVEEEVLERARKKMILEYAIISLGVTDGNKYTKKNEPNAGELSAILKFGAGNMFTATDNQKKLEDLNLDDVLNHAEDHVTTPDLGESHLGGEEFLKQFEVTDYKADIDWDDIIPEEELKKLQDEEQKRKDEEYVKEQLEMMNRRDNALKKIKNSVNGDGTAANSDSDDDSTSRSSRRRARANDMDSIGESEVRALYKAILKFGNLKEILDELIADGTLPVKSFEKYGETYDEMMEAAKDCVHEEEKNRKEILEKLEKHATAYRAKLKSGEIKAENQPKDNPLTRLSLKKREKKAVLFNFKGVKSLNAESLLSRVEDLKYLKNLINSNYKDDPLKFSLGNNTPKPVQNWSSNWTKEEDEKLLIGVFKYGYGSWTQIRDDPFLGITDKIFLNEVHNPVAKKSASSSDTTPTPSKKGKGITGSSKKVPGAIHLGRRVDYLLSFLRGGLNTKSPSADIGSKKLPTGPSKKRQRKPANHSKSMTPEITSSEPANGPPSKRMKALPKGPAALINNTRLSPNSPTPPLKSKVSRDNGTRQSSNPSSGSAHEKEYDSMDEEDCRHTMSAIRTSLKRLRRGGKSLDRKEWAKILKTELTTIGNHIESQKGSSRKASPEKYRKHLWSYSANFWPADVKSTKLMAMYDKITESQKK

For the compound `N#CC1(C(=O)N2CCN(c3nccs3)CC2)CCCCC1`, the Percent Effect in [1] was -1.57%; in test [2], 13.2%; in [3] it was 7.71%; in [4], 8.98%; in the test on Trypanosoma cruzi it was -2.26%; in [5], 2.68%. The Percent Effect in test [6] was 11%; in the test listed under Homo sapiens, -3.2%; in test [7] it was 7.35%; in test [8], 17.1%; in [9], -6.21%.

On to `COc1c(C)cnc(CN2CCCCC2Cn2nc(C)nc2C)c1C` (stereo unspecified), for which the Percent Effect in test [1] was 0.617%; in test [2] it was 17.7%; in test [3], -1.73%; in test [4] it was -6.46%; in the test on Trypanosoma cruzi it was 2.55%; in test [5], 5.32%. For the same compound, the Percent Effect was 14.8% in [6]; 4.74% in the test filed under Homo sapiens; 14.3% in [7]; 26.6% in [8]; -9.69% in test [9].

In the case of `N#CCCN(C(=O)CN1CCCC1Cc1ccccc1)c1ccccc1` (stereo unspecified), the Percent Effect in test [1] is -5.2%; in test [2], 2.7%; in test [3], -1.32%; in test [4], 26.1%; in the test with Trypanosoma cruzi it was 4.1%; in test [5], 10.8%. For the same compound, the Percent Effect in test [6] is 5.33%; in the test listed under Homo sapiens, 0.149%; in test [7], 11.9%; in test [8] it was 13.4%; in test [9] it was -6.86%.

As for `Cc1ncsc1CN1C[C@@H]2COC[C@]2(COc2ccc(C#N)cn2)C1`, the Percent Effect is -3.44% in [1]; -5.48% in test [2]; -1.94% in test [3]; 1.31% in [4]; 7.74% with Trypanosoma cruzi; -3.59% in test [5]. Also, the Percent Effect in [6] was 2.31%; in the test listed under Homo sapiens it was -1.06%; in test [7], 1.04%; in [8], 3.7%; in test [9], 2.89%.

Take `CCC(C)(C)NC(=O)C1CC(=O)N(CC2CC2)C1` (stereo unspecified): the Percent Effect in test [1] was -2.71%; in [2], 13.5%; in test [3], 9.25%; in [4] it was -3.89%; in the test with Trypanosoma cruzi, -7.15%; in test [5] it was 3.14%. Besides, the Percent Effect in test [6] was 11.3%; in the test filed under Homo sapiens, 17.7%; in test [7] it was 2.97%; in [8] it was -18.3%; in [9], -7.51%.

Take `COCCn1ccc2cc(NC(C)=O)ccc21`: the Percent Effect was -8.18% in test [1]; 23.7% in [2]; -9.22% in test [3]; 7.23% in test [4]; 1.46% with Trypanosoma cruzi; -9.47% in test [5]. Further, the Percent Effect in [6] was 16.4%; in the test filed under Homo sapiens it was -6.07%; in test [7], 4.25%; in test [8], 10.4%; in test [9], -9.21%.

Take `COc1cccc(-n2c(C)cc(C(=O)NS(C)(=O)=O)c2C)c1`: the Percent Effect in [1] was -2.83%; in [2], 20.2%; in test [3], -2.25%; in test [4], -3.1%; with Trypanosoma cruzi it was -4.63%; in test [5], 2.28%. Besides, the Percent Effect was 2.21% in [6]; 8.44% in the test listed under Homo sapiens; 6.4% in test [7]; 13.9% in [8]; -5.99% in test [9].

Take `CCn1nc(C)c(CCn2ccnc2-c2cc3n(n2)CCCNC3)c1C`: the Percent Effect in [1] was -3.39%; in test [2], 2.67%; in [3], 0.691%; in [4], 0.912%; with Trypanosoma cruzi it was -3.02%; in test [5], 4.17%. In addition, the Percent Effect is 8.2% in test [6]; 12.4% in the test filed under Homo sapiens; 2.73% in test [7]; 8.64% in test [8]; -6.3% in test [9].

Consider `CC(O)CN1CCC(CNCc2cccc(Br)c2)CC1` (stereo unspecified), for which the Percent Effect in test [1] is -6.33%; in test [2], 5.41%; in test [3], -21.1%; in [4], 11.5%; in the test with Trypanosoma cruzi, -4.25%; in test [5] it was -5.61%. The Percent Effect in test [6] is -0.721%; in the test listed under Homo sapiens, 11.2%; in [7], 2.46%; in test [8], -1.24%; in [9], 4.26%.

On to `CCCNC(=O)c1sc(Nc2ccc(Cl)cn2)nc1C`, for which the Percent Effect in test [1] was -0.647%; in test [2], 17.3%; in test [3], -1.88%; in test [4] it was -4.2%; in the test with Trypanosoma cruzi, 4.13%; in test [5], -0.88%. Moreover, the Percent Effect in test [6] is 13.5%; in the test filed under Homo sapiens it was -1.08%; in [7] it was 7.41%; in test [8], 7.69%; in [9], -6.09%.

For the compound `Cc1ccc(SCC(=O)NS(=O)(=O)c2ccc3c(c2)OCCO3)cc1`, the Percent Effect in test [1] was -2.38%; in test [2] it was -10.5%; in test [3], 2.56%; in test [4], -1.45%; with Trypanosoma cruzi, 5.45%; in test [5], -2.68%. For the same compound, the Percent Effect was 15% in test [6]; 3.33% in the test listed under Homo sapiens; -6.37% in test [7]; -7.32% in test [8]; -0.431% in test [9].

(Values after ChEMBL document CHEMBL3988442, “University of Dundee, Small-Polar-MMV Screening Library” (2021).)
